# From PubChem
# Hits are enriched below; roughly 1% of the tested compounds scored in any of these assays.
# V-ATPase pHluor: alters yeast V-ATPase proton transport | S. cerevisiae, pHLuorin cytosolic pH fluorescence | response, % at 10 µM | 0.37% of 350,000 active | AID 504577; in the data active = response mostly above about 7.3%, no sharp cut-off; inactive = mostly below about 5.4%; note: actives read high
# CR mimetic SO: lowers age-related superoxide in aged yeast cells; 0.18% of 330,000 active; S. cerevisiae aged cells, superoxide DHE fluorescence; active compounds read low; superoxide response (% of plate mean), % at 10 µM;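 active = superoxide response under a set limit, about three screen SD below normal, cut at about 65% in these data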;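 note: yeast aged for seven days with compound at 30 °C before DHE staining; 100% = average MFI of all compound-treated wells on the plate with controls excluded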
# hiPSC survival: enhancers of human iPSC single-cell survival | survival enhancement, % at 20 µM | 0.044% of 360,000 active | hiPSC single-cell survival, ATPlite luminescence; 100% = ROCK inhibitor wells, 0% = DMSO; in the data active = survival enhancement above about 18%;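 note: cells exposed to compounds for 16 hours before the ATP read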
# CTSL1 counter: blocks F. hepatica cathepsin L1 in PFM18AAP counter-screen; recombinant F. hepatica cathepsin L1, Z-Leu-Arg-MCA fluorescence; 0.49% of 300,000 active; inhibition, % at 5.96 µM; AID 1906;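 active = inhibition above the mean of all tested compounds plus 3 SD, set per screening campaign, cut at about 17% in these data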;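 note: 0% = plate median of test compound wells and 100% = 1 µM Z-Phe-Ala-diazomethylketone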
# * = called active by the depositor; x = no result shown.
SMILES,V-ATPase pHluor,CR mimetic SO,hiPSC survival,CTSL1 counter
CC(C)CC(=O)NC(=S)Nc1ccccc1N1CCCC1,1,90,0,20*
Cc1ccc(Nc2nc(-c3sc(N)nc3C)cs2)cc1,14*,111,0,x
CC(=NCCc1ccccc1)C1=C(O)COC1=O,0,93,-2,4
CC(=O)Nc1ccc(NC(=O)c2ccc(NS(=O)(=O)c3cc(C(C)(C)C)ccc3C)cc2)cc1,1,90,-1,2
O=C(COC(=O)c1cccs1)Nc1cccc(S(=O)(=O)N2CCCCC2)c1,-3,116,0,x
Cc1ccc(NC(=O)COC(=O)C(CC(C)C)N2C(=O)C3CC=CCC3C2=O)c(C)c1 (stereo not given),4,86,0,17*
Cc1ccccc1-c1cc2nc(NCCOc3ccccc3Cl)n(C)c(=O)c2s1,x,x,-2,x
CN(CCO)c1cnccn1,0,104,0,-6
CC1(C)CC2CC(C)(CN2C(=O)COC(=O)CNC(=O)c2ccc(Cl)c(Cl)c2)C1 (stereo not given),6,103,0,27*
Cc1ccc(NC(=O)COC(=O)C2CCC2)cc1S(=O)(=O)N1CCCCC1,3,113,1,-8
O=C(OCc1c(F)cccc1Cl)c1cnccn1,-2,99,4,-1
O=C(Nc1cccnc1Cl)c1cccnc1Cl,1,110,23*,3
CCC(C(=O)Nc1cccnc1)n1c(=O)[nH]c2ccccc2c1=O (stereo not given),1,94,0,1
CC(C)[C@H](NC(=O)c1ccccc1)C(=O)OCC(=O)c1ccc(S(=O)(=O)N2CCCCC2)cc1,-3,108,0,35*
CCOc1ccc(S(=O)(=O)Nc2cccc(C(=O)N3CCN(c4ccc(OC)cc4)CC3)c2)cc1,4,81,21*,3
COc1ccc(NC(=O)CSc2nc(O)cc(=O)n2C)cc1,-1,86,2,-1
O=C(c1ccccc1)N1CCN(c2ccccc2)CC1,2,x,1,x
CN(CC(=O)Nc1ccc(N2CCOCC2)cc1)C(=O)c1cc(F)c(F)cc1Cl,-7,83,0,0
COC(=O)CCCCC1SCC(NC(=O)c2ccccc2)C1=O (stereo not given),-2,90,-2,-3
Cc1csc(=O)n1CCC(=O)OCC(=O)N(CC(C)C)c1c(N)n(Cc2ccccc2)c(=O)[nH]c1=O,1,110,0,-3
C=C1C(=O)OC2C1CCC(C)=C1C(=O)C3OC3(C)C12 (stereo not given),-3,x,27*,x
CC(OC(=O)c1cccc(S(=O)(=O)N2CCN(C)CC2)c1)C(=O)Nc1ccc(C(N)=O)cc1 (stereo not given),-1,92,21*,x
COC(=O)CSC1=NS(=O)(=O)c2ccccc21,11*,85,-3,-6
Cc1ccc(NS(=O)(=O)c2ccc3c(c2)n(C)c(=O)n3C)cc1C,-1,106,0,18*
O=C(Nc1nc(-c2cccc3ccccc23)cs1)c1ccc2c(c1)S(=O)(=O)c1ccccc1C2=O,21*,127,0,-5
SMILES,V-ATPase pHluor,CR mimetic SO,hiPSC survival,CTSL1 counter
Cc1nnc(SCC2=C(C(=O)O)N3C(=O)C(NC(=O)c4cccc(F)c4F)C3SC2)s1 (stereo not given),8,89,2,29*
Cc1ccc(S(=O)(=O)N(C)c2ccc(C(=O)O)cc2)cc1,-1,104,3,1
COc1ccc(N(CC(=O)Nc2nccs2)S(=O)(=O)c2c(C)nn(C)c2C)cc1,14*,102,0,0
O=C1/C(=C/c2ccncc2)CCC/C1=C\c1ccncc1,7,x,90*,x
CSc1c(C#N)c(N)c(C#N)c2c1COC(C)(C)C2,3,103,9,17*
CCN(CC)C(=O)CSc1nc2ncccc2[nH]1,5,106,4,19*
O=C(Nc1nccs1)C1CCN(S(=O)(=O)c2c(Cl)cccc2Cl)CC1,2,99,3,-4
Cc1ccccc1C(=O)NC1CCN(CC(=O)Nc2ccc(N(C)C)cc2)CC1,-5,95,0,3
Cc1ccc(/C=C/C(=O)Nc2cc(S(=O)(=O)N3CCOCC3)ccc2N2CCOCC2)cc1,9,62*,0,x
O=C1Cc2ccccc2C(=O)N1CCc1ccccc1,3,94,-1,67*
O=C(CSc1cc(Cl)ccc1Cl)NCC(=O)Nc1ccc(F)c(F)c1F,-3,113,-1,18*
CCC(=O)Oc1oc(-c2ccccc2)nc1C=Nc1ccc(C)cc1,2,115,0,26*
Cc1ccc(S(=O)(=O)NCCNC(=O)c2ccccc2)cc1,1,102,-2,2
CC(C)CC(=O)Nc1ccc(C(=O)COC(=O)Cc2n[nH]c(=O)c3ccccc23)cc1,-1,99,4,x
CC(C)N(C(=O)Cn1cc(S(=O)(=O)CC(=O)NCCc2ccccc2)c2ccccc21)C(C)C,x,x,3,x
COc1cc2c(cc1O)CC[n+]1cc3c(OC)c(OC)ccc3cc1-2,1,94,-6,2
Cc1ccc(NC2=C(Cl)C(=O)c3ccccc3C2=O)cc1,3,100,-4,5
COc1ccc(C(=O)N2CCOC2CNC(=O)C(=O)NCc2ccccc2)cc1 (stereo not given),x,x,-1,x
CCC[C@H]1CN(c2ccccc2)C(=O)[C@@H]1CC(=O)NC,-1,x,-3,x
CCC(C)NS(=O)(=O)c1ccc(S(=O)(=O)N(CCc2ccc(OC)c(OC)c2)Cc2cccs2)cc1 (stereo not given),-2,101,-3,-2
O=C(CN1CCN(Cc2ccc(Cl)cc2)C1=O)NCCCN1CCN(c2ccc(F)cc2)CC1,17*,89,-2,-5
Oc1ccccc1N=N/C(=N/Nc1ccccc1O)c1ccccc1,-1,93,1,-5
CN(C)S(=O)(=O)N1CCN(CC(O)COc2ccc(-c3ccccc3)cc2)CC1 (stereo not given),-3,103,-1,-1
COc1ccc(C)cc1NC(=O)C(OC(=O)CNC(=O)c1cc(C)cc(C)c1)c1ccccc1 (stereo not given),4,103,-2,-7
CC(C)CC(NC(=O)C1CCC(C)CC1)C(=O)NCCN1CCOCC1 (stereo not given),-5,109,0,60*
SMILES,V-ATPase pHluor,CR mimetic SO,hiPSC survival,CTSL1 counter
CC1(C)NC(=O)N(CCCCOc2cccc(C(F)(F)F)c2)C1=O,15*,100,0,0
CCOc1ccccc1-c1c2cc(O)c(=O)cc-2oc2cc(O)c(O)cc12,75*,x,-3,x
Cc1ccc(C(=O)Nc2ccc(N3CCCC3)cc2)cc1,0,93,-2,0
Nc1cc(C(=O)OCC(=O)NCCC2=CCCCC2)ccc1Cl,-1,100,1,x
O=C(CN1C(=O)C2C3C=CC(C3)C2C1=O)Nc1ccc2nccnc2c1 (stereo not given),-5,92,-1,20*
COc1ccc(NC(=O)CSc2nc3ccccc3nc2N2CCCC2)c(OC)c1,4,120,-2,-3
Cc1ccc(NC(=O)C2CCCN(S(=O)(=O)c3c(C)noc3/C=C/N(C)C)C2)cc1F (stereo not given),8,97,2,17*
